Laboratory results as given in PubChem BioAssay (NCI).
Compounds without any hit were thinned out: in the full panel of roughly 79,000, 15% have a hit. A number with no mark means an inactive call. No stated cut-off is given here; in the data, active means growth inhibition above about 70%; inactive means the rest.

test: NCI Yeast Anticancer Drug Screen. Data for the sgs1 mgt1 strain (AID 161);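 further: 0% = growth of cultures given vehicle only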; conditions: S. cerevisiae sgs1 mgt1 strain, at 50.0 µM, hits give high values
Method in brief: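 Mutant yeast exposed to compound; growth scored against vehicle-only wells.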

| Compound | growth inhibition [%] |
| --- | --- |
| COc1ccc(C2OC3=C(Nc4ccc(Cl)cc4N3)C2=O)c(OC)c1 (stereo not given) | -28.1 |
| Nc1nc(-c2ccccc2)ns1 | 1.4 |
| O=C(O)CN1CCN(CC(=O)O)CCN(CC(=O)O)CCN(CC(=O)O)CC1 | 2.9 |
| COC(=O)CCC(=O)CC(=O)C(=O)Nc1ccc(F)cc1 | -1.7 |
| c1ccc(-c2nc(-c3ccccn3)cc3ccccc23)cc1 | 10 |
| CC12CCC(C(Br)C1=O)C2(C)CBr (stereo not given) | 20.4 |
| CN1CCC(OC(=O)C(O)C2CCCCC2)CC1 (stereo not given) | 13.8 |
| CCCCCCCCCCCCOP(=O)(O)OP(=O)(O)OCC1OC(n2ccc(N)nc2=O)CC1O (stereo not given) | 27.6 |
| COc1ccc2c(c1OC)Oc1c(OC)ccc3c1C(C2)N(C)C[C@@H]3O (stereo not given in full) | -7.6 |
| CC(=O)c1c(-c2ccccc2)noc1C | -7.55 |
| CCN(CC)CCCC(C)Nc1cc(C)c2nc(C)cc(C)c2c1C (stereo not given) | 17 |
| CC(=O)ONc1nc(C)c(CCC2OCCO2)c(SC(=N)N)n1 | 30 |
| O=C(NCC(F)(F)C(F)(F)C(F)(F)C(F)(F)C(F)(F)C(F)(F)C(F)(F)F)Oc1ccccc1 | 26.7 |
| CC(=O)C1(C)SC(N(c2ccccc2)c2ccccc2)=NC1=O (stereo not given) | -4.05 |
| O=c1cc(O)n2ncnc2[nH]1 | -21.8 |
| Cc1ccc(C)c(NC(=O)C(=O)C(C2C(C)CC(=O)C2CC(=O)O)[N+](=O)[O-])c1 (stereo not given) | -8.05 |
| COc1cc(CCC(C)=O)ccc1OC(=O)c1c(-c2c(F)cccc2Cl)noc1C | 14.3 |
| CN(C)c1c([O-])c(=[N+](C)C)c1=O | -20.2 |
| C[N+](C)(C)CCc1ccc2ccccc2c1 | 9.35 |
| CCOP(=O)(OCC)c1c(C(=O)OC)cc(=O)[nH]c1-c1ccc(C)cc1 | 40 |

| Compound | growth inhibition [%] |
| --- | --- |
| CCOC(=O)CCC(C#N)C(=O)OCC (stereo not given) | 9.3 |
| CC(C)(C)C(=O)C(C(=O)c1ccccc1)C(=O)C(C)(C)C | 19.9 |
| FC(F)(F)c1cccc(C=NC23CC4CC(CC(C4)C2)C3)c1 | -2.05 |
| CCCCCCCCCCCCCCCCCCN=C(N)N | 12.8 |
| COc1ccc(/C(N=Nc2ccccc2)=N/N=C(N)N)cc1 | 12.1 |
| COc1ccc(/C(=N\N=C(N)N)C(c2ccc(OC)cc2)C2OC(=O)c3ccccc32)cc1 (stereo not given) | -4.65 |
| COc1ccc(NC(=O)CSc2nc(C)nc3c2sc(=S)n3-c2ccccc2)cc1 | 2.95 |
| [O-]c1c[n+](-c2ccc3c(c2)OCO3)no1 | -0.25 |
| CCOC(=O)C1=C(N)n2c(s/c(=C/c3ccc(N(C)C)cc3)c2=O)=C(C(=O)OCC)C1c1ccc(N(C)C)cc1 (stereo not given) | -9.1 |
| COc1ccc(/C(Cl)=C(\C=O)c2cc(OC)c(OC)c(OC)c2)cc1OC | -5 |
| COC(=O)C[C@](O)(CCCC(C)(C)O)C(=O)O[C@@H]1C(OC)=C[C@]23CCCN2CCc2cc4c(cc2[C@H]13)OCO4 | 43.2 |
| c1ccc(-c2c(-c3cccs3)[nH]c(-c3cccs3)c2-c2ccccn2)nc1 | 45.7 |
| CCOC(=O)/C(=C\c1cc(OC)ccc1OC)P(=O)(OCC)OCC | 18.4 |
| CCCCCCCCCCCCN(CC(O)C(O)C(OC1OC(CO)C(O)C(O)C1O)C(O)CO)C(=O)CCCCCCCCCCC (stereo not given) | 17.7 |
| O=C1OC(CC(=O)c2ccc(Cl)c(Cl)c2)C(Cl)=C1Cl (stereo not given) | 33.1 |
| COc1ccc(C(=O)c2ccccc2)c(N)c1 | -2.4 |
| COc1cc(CC2C(=O)OCC2C2(c3ccc4c(c3)OCO4)SCCCS2)cc(OC)c1OC (stereo not given) | 0.15 |
| O=C(O)/C=C\C(=O)Nc1ccc(N=Nc2ccccc2)cc1 | -7.95 |
| CN(C)/C=C/C(=O)c1ccccc1 | 17.6 |
| O=C(O)c1nc2ccccc2c(=O)[nH]1 | -9.7 |
